# Assay results: the supplement of paper PMC8728848
# The full list was thinned out, with the strongest signals kept by preference.
# Key:
# Assay in all cases: glycan array binding signal (z-score within array); higher = stronger binding
# Settings in all cases: glycan notation: IUPAC condensed, linker removed
# Glc(b1-6)Glc = biological target: Glc(b1-6)Glc
# Procedure, shortened: (§1)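 Glycan array data were curated from 3228 arrays in the Consortium for Functional Glycomics database and kept only where the protein sequence was available. Glycan names were converted to IUPAC-condensed notation, and columns mapping to the same glycan were averaged. The binding signal is a within-array Z-score, averaged across arrays of the same protein sequence at different concentrations or buffers and across linkers. Negative Z-scores can be read as non-binding.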
# GlcA(b1-3)GlcNAc = biological target: GlcA(b1-3)GlcNAc
# Procedure, shortened: as §1
# GlcA(b1-6)Gal = biological target: GlcA(b1-6)Gal
# Procedure, shortened: as §1
# [1] = biological target: GlcNAc(a1-4)Gal(b1-4)GlcNAc(b1-3)Gal(b1-4)GlcNAc
# Procedure, shortened: as §1
# [2] = biological target: GlcNAc(a1-6)Gal(b1-4)GlcNAc
# Procedure, shortened: as §1
# [3] = biological target: GlcNAc(b1-3)Gal(b1-4)GlcNAc(b1-2)Man(a1-3)[GlcNAc(b1-3)Gal(b1-4)GlcNAc(b1-2)Man(a1-6)]Man(b1-4)GlcNAc(b1-4)GlcNAc
# Procedure, shortened: as §1
# [4] = biological target: GlcNAc(b1-3)Gal(b1-4)GlcNAc(b1-3)Gal(b1-4)GlcNAc(b1-3)Gal(b1-4)GlcNAc(b1-2)[GlcNAc(b1-3)Gal(b1-4)GlcNAc(b1-3)Gal(b1-4)GlcNAc(b1-3)Gal(b1-4)GlcNAc(b1-6)]Man(a1-6)[GlcNAc(b1-3)Gal(b1-4)GlcNAc(b1-3)Gal(b1-4)GlcNAc(b1-3)Gal(b1-4)GlcNAc(b1-2)Man(a1-3)]Man(b1-4)GlcNAc(b1-4)[Fuc(a1-6)]GlcNAc
# Procedure, shortened: as §1
# [5] = biological target: GlcNAc(b1-3)Gal(b1-4)GlcNAc(b1-3)Gal(b1-4)GlcNAc(b1-3)Gal(b1-4)GlcNAc(b1-3)Gal(b1-4)GlcNAc(b1-2)[GlcNAc(b1-3)Gal(b1-4)GlcNAc(b1-3)Gal(b1-4)GlcNAc(b1-3)Gal(b1-4)GlcNAc(b1-3)Gal(b1-4)GlcNAc(b1-6)]Man(a1-6)[GlcNAc(b1-3)Gal(b1-4)GlcNAc(b1-3)Gal(b1-4)GlcNAc(b1-3)Gal(b1-4)GlcNAc(b1-3)Gal(b1-4)GlcNAc(b1-2)Man(a1-3)]Man(b1-4)GlcNAc(b1-4)[Fuc(a1-6)]GlcNAc
# Procedure, shortened: as §1
# [6] = biological target: GlcNAc(b1-3)Gal(b1-4)GlcNAc(b1-3)[GlcNAc(b1-3)Gal(b1-4)GlcNAc(b1-3)]GalNAc
# Procedure, shortened: as §1
# [7] = biological target: GlcNAc(b1-3)Gal(b1-4)GlcNAc(b1-6)[GlcNAc(b1-3)]Gal(b1-4)GlcNAc
# Procedure, shortened: as §1
# GlcNAc(b1-3)GalNAc = biological target: GlcNAc(b1-3)GalNAc
# Procedure, shortened: as §1
# GlcNAc(b1-6)GalNAc = biological target: GlcNAc(b1-6)GalNAc
# Procedure, shortened: as §1
# Kdn(a2-3)Gal(b1-3)GalNAc = biological target: Kdn(a2-3)Gal(b1-3)GalNAc
# Procedure, shortened: as §1
# [8] = biological target: Man(a1-3)[Man(a1-6)]Man(a1-6)[Man(a1-3)]Man
# Procedure, shortened: as §1
# [9] = biological target: Man(a1-3)[Man(a1-6)]Man(a1-6)[Man(a1-3)]Man(b1-4)GlcNAc(b1-4)GlcNAc
# Procedure, shortened: as §1
# [10] = biological target: Man(a1-3)[Man(a1-6)]Man(b1-4)GlcNAc(b1-4)GlcNAc
# Procedure, shortened: as §1
# Neu5Ac(a2-3)Gal = biological target: Neu5Ac(a2-3)Gal
# Procedure, shortened: as §1
# [11] = biological target: Neu5Ac(a2-3)Gal(b1-4)GlcNAc(b1-3)Gal(b1-4)GlcNAc(b1-3)[Neu5Ac(a2-3)Gal(b1-4)GlcNAc(b1-3)Gal(b1-4)GlcNAc(b1-6)]GalNAc
# Procedure, shortened: as §1
# [12] = biological target: Neu5Ac(a2-3)Gal(b1-4)GlcNAc(b1-3)Gal(b1-4)[Fuc(a1-3)]GlcNAc
# Procedure, shortened: as §1
# [13] = biological target: Neu5Ac(a2-3)Gal(b1-4)[Fuc(a1-3)]GlcNAc(b1-3)GalNAc
# Procedure, shortened: as §1
# [14] = biological target: Neu5Ac(a2-3)GalNAc(b1-4)GlcNAc
# Procedure, shortened: as §1
# [15] = biological target: Neu5Ac(a2-6)Gal(b1-4)GlcNAc(b1-2)Man
# Procedure, shortened: as §1
# [16] = biological target: Neu5Ac(a2-6)Gal(b1-4)GlcNAc(b1-2)Man(a1-6)[Gal(b1-4)GlcNAc(b1-2)Man(a1-3)]Man(b1-4)GlcNAc(b1-4)GlcNAc
# Procedure, shortened: as §1
# [17] = biological target: Neu5Ac(a2-6)Gal(b1-4)GlcNAc(b1-2)Man(a1-6)[GlcNAc(b1-2)Man(a1-3)]Man(b1-4)GlcNAc(b1-4)GlcNAc
# Procedure, shortened: as §1
# [18] = biological target: Neu5Ac(a2-6)Gal(b1-4)GlcNAc(b1-3)Gal(b1-4)GlcNAc(b1-2)Man(a1-3)[Neu5Ac(a2-6)Gal(b1-4)GlcNAc(b1-3)Gal(b1-4)GlcNAc(b1-2)Man(a1-6)]GalNAc
# Procedure, shortened: as §1
# [19] = biological target: Neu5Ac(a2-6)Gal(b1-4)GlcNAc(b1-3)Gal(b1-4)GlcNAc(b1-3)[Neu5Ac(a2-6)Gal(b1-4)GlcNAc(b1-3)Gal(b1-4)GlcNAc(b1-6)]GalNAc
# Procedure, shortened: as §1
# [20] = biological target: Neu5Ac(a2-6)Gal(b1-4)GlcNAc(b1-6)[Gal(b1-3)GlcNAc(b1-3)]Gal(b1-4)Glc
# Procedure, shortened: as §1
# [21] = biological target: Neu5Gc(a2-3)Gal(b1-3)GlcNAc
# Procedure, shortened: as §1
# [22] = biological target: Neu5Gc(a2-8)Neu5Gc(a2-3)Gal(b1-4)GlcNAc
# Procedure, shortened: as §1
binder,measurement,setting,value
HFR-3 (Triticum aestivum) (protein) MKGLLLCALALAFAAVTTHAQLQSCPTRCGKQADGMECPNNLCCSKDGYCGLGVDYCSAGAGCQSGACYDNKICGAQANGTLCRNNHCCSSGGRCGYGREYCSNGCQGGPCWADLKCGHLDNGKLCPNNLCCSQYGYCGLGPEFCGTGCQNGACSTDKPCGNKANGAPCTNNYCCSQYGSCGLGKDYCGTGCQNGACN,glycan array binding signal (z-score),Glc(b1-6)Glc,-0.1
same,glycan array binding signal (z-score),GlcA(b1-3)GlcNAc,0.799
same,glycan array binding signal (z-score),GlcA(b1-6)Gal,-0.641
same,glycan array binding signal (z-score),[1],0.598
same,glycan array binding signal (z-score),[2],-0.582
same,glycan array binding signal (z-score),[3],0.65
same,glycan array binding signal (z-score),[4],2.43
same,glycan array binding signal (z-score),[5],1.15
same,glycan array binding signal (z-score),[6],0.04
same,glycan array binding signal (z-score),[7],-1.09
same,glycan array binding signal (z-score),GlcNAc(b1-3)GalNAc,2.18
same,glycan array binding signal (z-score),GlcNAc(b1-6)GalNAc,-0.591
same,glycan array binding signal (z-score),Kdn(a2-3)Gal(b1-3)GalNAc,2.75
same,glycan array binding signal (z-score),[8],2.17
same,glycan array binding signal (z-score),[9],3.89
same,glycan array binding signal (z-score),[10],0.828
same,glycan array binding signal (z-score),Neu5Ac(a2-3)Gal,-0.367
same,glycan array binding signal (z-score),[11],0.555
same,glycan array binding signal (z-score),[12],-0.597
same,glycan array binding signal (z-score),[13],-0.052
same,glycan array binding signal (z-score),[14],1.18
same,glycan array binding signal (z-score),[15],0.755
same,glycan array binding signal (z-score),[16],-0.801
same,glycan array binding signal (z-score),[17],-0.077
same,glycan array binding signal (z-score),[18],0.189
same,glycan array binding signal (z-score),[19],0.943
same,glycan array binding signal (z-score),[20],-0.251
same,glycan array binding signal (z-score),[21],-0.969
same,glycan array binding signal (z-score),[22],-0.961
